# Measured values published in ChEMBL document CHEMBL1961873, “Compounds: GSK PKIS; Assays: Nanosyn kinase panel” (2012).
# Biological target: SRSF protein kinase 1 (Homo sapiens) (UniProt Q96SB4)
# Details: at 0.1 µM
# 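Also: values are mean percent inhibition of SRPK1 kinase, measured in the GSK PKIS screening panel.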
# Sequence of SRSF protein kinase 1 (Homo sapiens) (Q96SB4 whole entry): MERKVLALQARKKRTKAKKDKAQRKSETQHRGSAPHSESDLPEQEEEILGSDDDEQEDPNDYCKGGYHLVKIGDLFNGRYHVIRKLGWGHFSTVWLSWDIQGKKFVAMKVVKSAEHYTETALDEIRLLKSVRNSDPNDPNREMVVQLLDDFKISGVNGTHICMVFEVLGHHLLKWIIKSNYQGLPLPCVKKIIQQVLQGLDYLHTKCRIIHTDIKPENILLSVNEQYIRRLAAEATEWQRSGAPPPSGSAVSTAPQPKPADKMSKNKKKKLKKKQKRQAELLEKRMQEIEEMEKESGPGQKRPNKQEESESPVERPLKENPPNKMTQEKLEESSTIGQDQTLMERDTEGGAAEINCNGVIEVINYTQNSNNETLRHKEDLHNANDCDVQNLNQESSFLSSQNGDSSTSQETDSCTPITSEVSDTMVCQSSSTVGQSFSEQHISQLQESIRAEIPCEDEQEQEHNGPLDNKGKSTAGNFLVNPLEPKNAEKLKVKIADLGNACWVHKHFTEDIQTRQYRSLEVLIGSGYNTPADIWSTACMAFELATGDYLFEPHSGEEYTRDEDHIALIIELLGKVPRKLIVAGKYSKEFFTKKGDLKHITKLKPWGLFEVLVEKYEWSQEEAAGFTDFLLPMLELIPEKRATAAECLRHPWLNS
row,Compound,inhibition [%]
1,ON=C1CCc2cc(-c3nc(C4CCNCC4)[nH]c3-c3ccncc3)ccc21,-1.62
2,O=C1Nc2ccc(-c3cccnc3)cc2C1=Cc1cc(Br)c(O)c(Br)c1,-1.92
3,CCOc1nccc2c1nc(-c1nonc1N)n2CC,0.65
4,c1ccc(Cc2nc3ccc(Nc4ncnc5ccccc45)cc3[nH]2)cc1,-1.1
5,O=C(Nc1ccc(Oc2ccc3[nH]c(NC(=O)c4ccco4)nc3c2)cc1)Nc1cc(C(F)(F)F)ccc1F,-0.3
6,FC(F)(F)c1ccc(-c2nn3ncccc3c2-c2ccnc(Nc3ccc4c(c3)OCCO4)n2)cc1,8.18
7,COc1cc2ncnc(Nc3ccc(C)c(O)c3)c2cc1OC,-1.2
8,c1ccc(Nc2ncc(-c3ccccc3)o2)cc1,-2.25
9,Cc1ccc(NC(=O)CC2CC2)cc1-c1ccc(C(=O)NCC2CC2)cc1,-0.1
10,OCc1ccc(-c2nc(-c3ccccn3)c(-c3ccc4c(c3)OCO4)[nH]2)cc1,-1.33
11,Cc1ccc(Nc2ccnc(Nc3cccc(C(N)=O)c3)n2)cc1O,-1.01
12,CN(c1ccc(NC(=O)Nc2ccc(OC(F)(F)F)cc2)cc1)c1ccnc(Nc2cccc(S(N)(=O)=O)c2)n1,-0.74
13,CN(C)C(=O)O[C@@H]1CN[C@@H](C#Cc2cc3ncnc(Nc4ccc(OCc5cccc(F)c5)c(Cl)c4)c3s2)C1,-1.65
14,NS(=O)(=O)c1ccc(Nc2cc(-c3cccc(O)c3)n[nH]2)cc1,-3.05
15,Cc1ccc2c(-c3ccnc(Nc4cccc(C(F)(F)F)c4)n3)c(-c3ccccc3)nn2n1,-3.32
16,COC(=O)Nc1nc2cc(Oc3ccc(NC(=O)Nc4cccc(Br)c4)cc3)ccc2[nH]1,-2.5
17,N#Cc1c(NC(=O)c2ccccc2F)sc2c1CCCC2,-1.54

row,Compound,inhibition [%]
1,CN(C)CCCn1c(-c2nonc2N)nc2cnccc21,-2.65
2,NS(=O)(=O)c1ccc(-c2cc3ccncc3cc2OCc2ccccc2)cc1,-1.87
3,NS(=O)(=O)c1cccc(-c2cc3ccncc3cc2OCc2ccccc2)c1,-1.98
4,N#Cc1cccc(Nc2nccc(-c3cnn4ncccc34)n2)c1,0.8
5,COc1cccc(-n2nc(C)c3c(N/N=C(\C)c4ccncc4)ncnc32)c1,-2.19
6,Oc1cccc(-c2nc(-c3ccccc3)[nH]c2-c2ccncc2)c1,-1.52
7,COc1cccc(-n2ncc3c(N/N=C/c4ccc(C)cc4)ncnc32)c1,-3.85
8,COc1cccc(-n2ncc3c(N/N=C/c4ccc(S(C)(=O)=O)cc4)ncnc32)c1,-0.76
9,NC(=O)c1sc(-n2cnc3ccccc32)cc1OCc1ccccc1Br,-3.49
10,Cc1cc(O)cc(C)c1/C=C/c1cncc(C(=O)N(C)C)c1,-0.98
11,COc1cc(/C=N/Nc2ncnc3c2cnn3C(C)C)ccc1O,-0.73
12,NS(=O)(=O)c1ccc(N/N=C2\C(=O)Nc3ccc(Cl)cc32)cc1,-1.45
13,Cc1cc(Cl)cc2c1NC(=O)C2=NNc1ccc(S(N)(=O)=O)cc1,-1.22
14,NC(=O)c1cccc(Nc2nccc(Nc3cccc(F)c3)n2)c1,-2.36
15,COc1cc2ncn(-c3cc(OCc4ccccc4S(C)(=O)=O)c(C#N)s3)c2cc1OC,-1.91
16,CCS(=O)(=O)c1ccc(OC)c(Nc2ncc(-c3cccc(OC)c3)o2)c1,-1.9
17,CS(=O)(=O)Nc1cccc(-c2ccc3c(NC(=O)C4CC4)n[nH]c3c2)c1,-2.53
